Several values for one entry are separate records, joined by “and”; a condition that tells them apart may be missing. Identical values can stand only once. Unmarked numbers belong to inactive results. Records with an inconclusive call do not appear. This is one part of the list. A call without a number means that no potency is given here. Activity calls are given as the source filed them. Unless noted, calls follow the shape of the dose curve; as a rule, active = well fitted curve in the direction sought with a large enough effect; inconclusive = small, poorly fitted or top-dose-only effect, or another doubt; inactive = no such curve, though single readings can be large; an effect the other way counts as inactive or inconclusive.
Columns and labels:
[1] = Stat Signaling Pathway (AID 446; active = well fitted curve in either direction with a large enough effect, not every such curve was filed as active;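 also: ME-180 cervical cancer cells given 40 pM IL-6 alongside compound; SIE-controlled beta-lactamase reporter measured as 460/530 nm FRET emission ratio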)
Method in brief: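 IL-6/STAT signaling read in ME-180 cells via an SIE beta-lactamase reporter. Stimulus was 40 pM IL-6 (its AC50) for 5 hrs, so both activation and inhibition register.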

[2] = target: Glucocorticoid receptor (Homo sapiens) (UniProt P04150); test: GR-GFP Redistribution (AID 450;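 active = compounds whose dose series gives a full or clear partial fitted curve of increased nuclear translocation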; also: potency is read from the fitted curve at half-maximal effect); conditions: U2OS GR-GFP nuclear translocation, laser cytometry, 2 h
[3] = target: Luciferin 4-monooxygenase (Photinus pyralis) (UniProt P08659); test: Biochemical firefly luciferase enzyme assay for NPC (AID 624030);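 also: purified P. pyralis luciferase at 10 nM with luciferin and ATP substrate; series mostly up to about 59 µM; nearly all actives have a fitted effect of over 70% in size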
Sequence of Luciferin 4-monooxygenase (Photinus pyralis) (P08659 whole entry, looked up): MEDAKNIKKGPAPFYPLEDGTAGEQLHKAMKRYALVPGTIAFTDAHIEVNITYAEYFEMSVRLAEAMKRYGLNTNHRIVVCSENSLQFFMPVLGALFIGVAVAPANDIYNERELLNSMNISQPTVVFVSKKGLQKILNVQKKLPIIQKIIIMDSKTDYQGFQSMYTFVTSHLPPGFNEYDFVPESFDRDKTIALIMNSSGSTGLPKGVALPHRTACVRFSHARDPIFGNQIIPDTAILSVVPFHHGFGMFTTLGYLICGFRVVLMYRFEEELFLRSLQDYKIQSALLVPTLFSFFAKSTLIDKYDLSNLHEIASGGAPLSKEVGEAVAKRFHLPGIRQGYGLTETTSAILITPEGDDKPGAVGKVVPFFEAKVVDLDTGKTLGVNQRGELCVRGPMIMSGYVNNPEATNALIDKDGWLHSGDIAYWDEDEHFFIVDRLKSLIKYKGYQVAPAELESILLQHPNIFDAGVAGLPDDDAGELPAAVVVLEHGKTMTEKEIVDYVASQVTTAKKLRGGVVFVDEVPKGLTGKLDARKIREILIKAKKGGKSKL
Method in brief: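 Direct inhibition of firefly luciferase enzyme (10 nM final, 50 mM Tris Acetate) assessed by luminescence within 5 minutes. Percent activity scaled between DMSO and PTC124 positive control, with concentration-effect curves classified by fit quality and response.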

[4] = qHTS for Inhibitors of the vitamin D receptor (VDR): Hit Validation using a Texas Red Assay (AID 602201); conditions: VDR coregulator binding, Texas Red fluorescence polarization; agonist-bound VDR ligand-binding domain; also: potency is read from the fitted curve at half-maximal effect
Method in brief: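 After a 2-hour room-temperature incubation, polarization of Texas-Red emission was read (Ex 595 nm/Em 615 nm). Final mix contained 7 nM Texas Red, 1.5 uM VDR-LBD and LG19078.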

[5] = target: Tumor susceptibility gene 101 protein (Homo sapiens) (UniProt Q99816); test: qHTS Assay for Iinhibitors of HIV-1 Budding by Blocking the Interaction of PTAP/TSG101: Hit Validation (AID 651600); also: nearly all actives have a fitted effect of over 70% in size
Sequence of Tumor susceptibility gene 101 protein (Homo sapiens) (Q99816 whole entry, looked up, the tested form may be a part): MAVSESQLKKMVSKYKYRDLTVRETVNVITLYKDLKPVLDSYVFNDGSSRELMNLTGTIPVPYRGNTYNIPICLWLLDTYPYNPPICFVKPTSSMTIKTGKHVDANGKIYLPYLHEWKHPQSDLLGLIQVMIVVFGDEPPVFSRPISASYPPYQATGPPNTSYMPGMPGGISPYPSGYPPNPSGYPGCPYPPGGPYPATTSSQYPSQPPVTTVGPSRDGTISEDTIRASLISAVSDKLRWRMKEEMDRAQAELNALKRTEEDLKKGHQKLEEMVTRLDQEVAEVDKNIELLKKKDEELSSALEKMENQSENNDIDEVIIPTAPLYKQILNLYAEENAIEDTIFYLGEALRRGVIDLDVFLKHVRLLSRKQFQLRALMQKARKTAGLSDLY
Method in brief: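 FITC-PTAP peptide (50 nM final) binding to Tsg101 binding domain (10 uM final) was measured by polarization after 20 min at r.t. with compounds, in 10 mM HEPES pH 7.5 buffer with 0.15 M NaCl and 0.01% Tween 20.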

[6] = target: Phosphoglycerate kinase, glycosomal (Trypanosoma brucei brucei) (UniProt P07378); test: qHTS for inhibitors of Phosphogylcerate Kinase: Hit Validation Screen (AID 686980); conditions: TbPGK coupled GAPDH assay, Kinase-Glo luminescence; also: potency is read from the fitted curve at half-maximal effect; nearly all actives have a fitted effect of over 65% in size
Sequence of Phosphoglycerate kinase, glycosomal (Trypanosoma brucei brucei) (P07378 whole entry, looked up): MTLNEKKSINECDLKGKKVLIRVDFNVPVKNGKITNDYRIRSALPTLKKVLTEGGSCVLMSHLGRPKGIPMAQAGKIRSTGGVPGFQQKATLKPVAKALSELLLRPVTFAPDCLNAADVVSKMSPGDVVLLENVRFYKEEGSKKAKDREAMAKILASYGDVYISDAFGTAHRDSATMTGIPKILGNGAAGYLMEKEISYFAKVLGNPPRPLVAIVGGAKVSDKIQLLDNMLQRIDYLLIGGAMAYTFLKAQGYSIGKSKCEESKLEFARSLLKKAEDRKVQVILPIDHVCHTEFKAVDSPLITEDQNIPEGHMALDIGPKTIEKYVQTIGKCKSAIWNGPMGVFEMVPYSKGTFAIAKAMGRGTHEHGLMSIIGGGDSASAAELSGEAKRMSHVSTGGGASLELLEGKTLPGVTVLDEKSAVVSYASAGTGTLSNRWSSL
Method in brief: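 Luminescent ATP detection (Kinase-Glo Plus) follows a 60-minute room-temperature incubation, with wells lacking PGK as controls. Buffer: 100 mM TEA (pH 7.6), 5 mM MgCl2, 0.01% Tween-20. Coupling enzyme GAPDH (100 nM final) supplies unstable 1,3-BPG in-well.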

[7] = target: DNA polymerase iota (Homo sapiens) (UniProt Q9UNA4); test: qHTS for Inhibitors of Polymerase Iota: Confirmatory Assay for Cherry-picked Compounds (AID 720496); conditions: Pol iota primer extension, TAMRA/BHQ fluorescence; also: potency is read from the fitted curve at half-maximal effect
Method in brief: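 Read-out is TAMRA fluorescence (525 nm excitation, 598 nm emission) at 0 and 10 min. It reflects strand displacement from a BHQ-2-quenched template by 10 nM Pol iota, with 50 nM final substrate after 15 min compound preincubation.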

[8] = target: DNA polymerase kappa (Homo sapiens) (UniProt Q9UBT6); test: qHTS for Inhibitors of Polymerase Kappa: Confirmatory Assay for Cherry-picked Compounds (AID 720501); conditions: purified Pol-kappa, fluorescent strand-displacement substrate; also: potency is read from the fitted curve at half-maximal effect
Sequence of DNA polymerase kappa (Homo sapiens) (Q9UBT6 whole entry, looked up): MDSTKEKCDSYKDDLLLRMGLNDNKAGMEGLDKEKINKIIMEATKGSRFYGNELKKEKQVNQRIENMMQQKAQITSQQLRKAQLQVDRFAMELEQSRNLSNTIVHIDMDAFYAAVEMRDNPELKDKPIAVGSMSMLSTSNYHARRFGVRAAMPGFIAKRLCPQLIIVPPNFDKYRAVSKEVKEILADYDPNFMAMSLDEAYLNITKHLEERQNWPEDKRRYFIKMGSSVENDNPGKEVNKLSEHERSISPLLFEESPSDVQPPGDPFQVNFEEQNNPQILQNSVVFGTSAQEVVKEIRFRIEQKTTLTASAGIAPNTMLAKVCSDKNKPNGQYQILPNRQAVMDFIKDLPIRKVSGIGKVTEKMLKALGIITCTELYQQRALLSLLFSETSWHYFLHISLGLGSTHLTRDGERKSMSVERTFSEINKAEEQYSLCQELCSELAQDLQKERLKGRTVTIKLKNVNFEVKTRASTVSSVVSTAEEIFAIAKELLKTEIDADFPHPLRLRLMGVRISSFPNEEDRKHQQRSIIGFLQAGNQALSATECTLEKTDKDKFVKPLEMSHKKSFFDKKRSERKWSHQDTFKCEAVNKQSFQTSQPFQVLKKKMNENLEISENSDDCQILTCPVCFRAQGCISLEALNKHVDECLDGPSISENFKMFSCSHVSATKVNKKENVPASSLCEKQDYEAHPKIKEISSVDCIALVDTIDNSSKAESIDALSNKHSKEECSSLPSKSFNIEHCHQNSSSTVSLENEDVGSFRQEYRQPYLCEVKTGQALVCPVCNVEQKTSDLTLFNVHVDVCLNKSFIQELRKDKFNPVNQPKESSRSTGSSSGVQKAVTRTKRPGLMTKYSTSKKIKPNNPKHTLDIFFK
Method in brief: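 Strand-displacement fluorescence read-out: TAMRA reporter released from a BHQ-2-quenched template, measured at 525/598 nm over a 10 min kinetic window. Substrate was 50 nM final; enzyme was 10 nM Pol-kappa, preincubated 15 min at room temperature with compound.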

[9] = target: DNA polymerase eta (Homo sapiens) (UniProt Q9Y253); test: qHTS for Inhibitors of Polymerase Eta: Confirmatory Assay for Cherry-picked Compounds (AID 720502); conditions: Pol eta primer extension, TAMRA/BHQ fluorescence, 10 min; also: potency is read from the fitted curve at half-maximal effect
Method in brief: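 Pol eta 10 nM; substrate 50 nM final (unlabeled primer, TAMRA reporter, BHQ-2 template); preincub. 15 min RT; reads t=0 and t=10 min at ex525/em598.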

[10] = qHTS Assay for Identifying Gametocytocidal Compounds (AID 743244);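 also: actives lower the fluorescent signal which means gametocytes are killed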; conditions: P. falciparum 3D7 stage III-V gametocytes, alamarBlue, 72 h; max response: stronger effect = lower value
Method in brief: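 Late gametocytes (III–V), P. falciparum 3D7; 72 h drug, then 24 h alamarBlue; resazurin reduction read by fluorescence.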

[11] = target: N-terminal Xaa-Pro-Lys N-methyltransferase 1 (Homo sapiens) (UniProt Q9BV86); test: Confirmatory qHTS for Inhibitors of N-terminal methyltransferase 1 (NTMT1): MTaseGlo Assay (AID 1645874); also: potency is read from the fitted curve at half-maximal effect; nearly all actives have a fitted effect of over 65% in size
Sequence of N-terminal Xaa-Pro-Lys N-methyltransferase 1 (Homo sapiens) (Q9BV86 whole entry, looked up): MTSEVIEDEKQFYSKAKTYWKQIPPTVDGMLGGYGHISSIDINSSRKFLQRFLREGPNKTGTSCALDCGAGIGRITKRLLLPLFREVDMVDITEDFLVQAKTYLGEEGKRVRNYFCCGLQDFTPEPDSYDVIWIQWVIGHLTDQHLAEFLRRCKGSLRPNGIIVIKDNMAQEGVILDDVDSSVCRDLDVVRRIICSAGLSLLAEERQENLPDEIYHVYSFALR
Method in brief: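 Compounds are incubated with 125 nM NTMT1 and 100 uM SAM for 15 min before the SPKRIA peptide (1 uM) starts a 30 min room-temperature methylation. SAH is measured by coupled luciferase luminescence and curves fitted to a Hill equation.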

[12] = target: Rap guanine nucleotide exchange factor 3 (Homo sapiens) (UniProt O95398); test: Confirmatory qHTS for antagonist of cAMP-regulated guanine nucleotide exchange factor 3 (EPAC1) (AID 1645880); also: potency is read from the fitted curve at half-maximal effect; nearly all actives have a fitted effect of over 55% in size
Sequence of Rap guanine nucleotide exchange factor 3 (Homo sapiens) (O95398 whole entry, looked up): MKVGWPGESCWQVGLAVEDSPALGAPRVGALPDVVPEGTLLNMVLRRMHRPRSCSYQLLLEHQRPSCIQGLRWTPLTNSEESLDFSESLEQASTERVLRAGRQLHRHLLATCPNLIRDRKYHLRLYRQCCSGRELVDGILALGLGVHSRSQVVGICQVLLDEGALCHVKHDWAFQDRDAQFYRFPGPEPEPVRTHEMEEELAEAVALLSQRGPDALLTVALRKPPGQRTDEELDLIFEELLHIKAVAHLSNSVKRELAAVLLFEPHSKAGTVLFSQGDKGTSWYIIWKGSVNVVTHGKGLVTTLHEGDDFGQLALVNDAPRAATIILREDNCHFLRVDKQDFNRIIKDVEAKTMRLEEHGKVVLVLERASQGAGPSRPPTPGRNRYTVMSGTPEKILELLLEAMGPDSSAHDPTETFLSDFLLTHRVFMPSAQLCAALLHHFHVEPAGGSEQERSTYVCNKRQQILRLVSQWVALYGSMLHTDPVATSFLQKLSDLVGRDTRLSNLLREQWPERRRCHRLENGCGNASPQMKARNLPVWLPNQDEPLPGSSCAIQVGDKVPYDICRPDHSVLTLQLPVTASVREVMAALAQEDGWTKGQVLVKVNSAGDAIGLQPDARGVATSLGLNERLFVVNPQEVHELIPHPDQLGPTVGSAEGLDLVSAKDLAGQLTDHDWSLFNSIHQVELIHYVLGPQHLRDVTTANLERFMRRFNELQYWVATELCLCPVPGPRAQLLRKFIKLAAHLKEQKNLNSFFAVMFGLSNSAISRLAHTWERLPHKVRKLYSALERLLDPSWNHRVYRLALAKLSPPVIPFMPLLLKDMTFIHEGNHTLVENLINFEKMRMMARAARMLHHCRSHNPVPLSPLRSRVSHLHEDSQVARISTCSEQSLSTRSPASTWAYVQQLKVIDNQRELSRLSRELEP
Method in brief: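 Nucleotide exchange uses 100 nM EPAC1, 250 nM RAP1B-BODIPY-GDP and 50 uM GDP, with compounds in a concentration-titration series. After 5 min at room temperature, fluorescence (480 nm ex/540 nm em) is read every 5 min for 30 min. Data are normalized to control ATA and DMSO.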

[13] = target: Rap guanine nucleotide exchange factor 3 (Homo sapiens) (UniProt O95398); test: Confirmatory qHTS for agonist of cAMP-regulated guanine nucleotide exchange factor 3 (EPAC1) (AID 1645881);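 also: EPAC1 catalysed release of BODIPY-GDP from Rap1B seen as fluorescence loss; nearly all actives have a fitted effect of over 75% in size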
[14] = target: Rap guanine nucleotide exchange factor 4 (Homo sapiens) (UniProt Q8WZA2); test: Confirmatory qHTS for agonist of cAMP-regulated guanine nucleotide exchange factor 4 (EPAC2) (AID 1645884);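 also: nucleotide exchange releases bodipy-GDP from Rap1 and this lowers its fluorescence; nearly all actives have a fitted effect of over 65% in size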
Sequence of Rap guanine nucleotide exchange factor 4 (Homo sapiens) (Q8WZA2 whole entry, looked up): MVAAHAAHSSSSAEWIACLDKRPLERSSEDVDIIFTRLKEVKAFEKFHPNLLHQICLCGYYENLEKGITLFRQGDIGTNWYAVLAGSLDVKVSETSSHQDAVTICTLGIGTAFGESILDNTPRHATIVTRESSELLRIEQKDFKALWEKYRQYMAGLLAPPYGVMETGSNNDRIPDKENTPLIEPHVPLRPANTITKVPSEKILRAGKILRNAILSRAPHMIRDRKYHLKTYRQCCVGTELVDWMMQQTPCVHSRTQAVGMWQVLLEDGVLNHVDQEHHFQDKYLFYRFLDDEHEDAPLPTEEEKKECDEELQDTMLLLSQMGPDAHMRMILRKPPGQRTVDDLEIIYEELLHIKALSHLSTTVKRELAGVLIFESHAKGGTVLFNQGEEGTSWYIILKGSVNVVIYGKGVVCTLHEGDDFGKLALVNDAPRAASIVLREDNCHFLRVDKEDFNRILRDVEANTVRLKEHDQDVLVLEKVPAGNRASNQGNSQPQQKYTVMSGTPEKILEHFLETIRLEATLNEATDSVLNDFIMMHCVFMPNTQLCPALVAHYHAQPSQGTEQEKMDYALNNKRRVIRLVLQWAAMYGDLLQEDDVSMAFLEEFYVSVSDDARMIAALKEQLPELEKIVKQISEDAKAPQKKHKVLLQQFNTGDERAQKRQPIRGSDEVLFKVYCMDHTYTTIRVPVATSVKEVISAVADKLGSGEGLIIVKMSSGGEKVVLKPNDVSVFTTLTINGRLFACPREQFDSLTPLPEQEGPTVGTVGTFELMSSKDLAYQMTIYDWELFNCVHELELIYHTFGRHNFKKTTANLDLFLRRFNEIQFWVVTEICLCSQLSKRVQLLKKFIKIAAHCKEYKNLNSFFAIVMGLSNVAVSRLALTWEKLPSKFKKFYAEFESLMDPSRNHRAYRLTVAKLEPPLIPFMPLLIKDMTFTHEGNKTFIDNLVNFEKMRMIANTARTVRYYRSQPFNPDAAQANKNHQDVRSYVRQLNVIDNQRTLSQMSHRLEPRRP

[15] = target: Rap guanine nucleotide exchange factor 4 (Homo sapiens) (UniProt Q8WZA2); test: Confirmatory qHTS for antagonist of cAMP-regulated guanine nucleotide exchange factor 4 (EPAC2) (AID 1645885); also: nearly all actives have a fitted effect of over 25% in size
[16] = target: Rap guanine nucleotide exchange factor 3 (Homo sapiens) (UniProt O95398); test: Counterscreen qHTS for antagonist of cAMP-regulated guanine nucleotide exchange factor 3 (EPAC1) (AID 1645888);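 also: fluorescence loss as bound BODIPY-GDP is released from Rap1B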
Method in brief: (§1)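 Rap1B-BODIPY-GDP 250 nM + GDP 50 uM; cpds 7-pt, final 9.74 nM–152 uM (activator mode) or from 7.32 nM upwards (inhibitor mode); RT; FI 480/540 nm at 5 and 30 min, then ± cAMP, reread.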

[17] = target: Rap guanine nucleotide exchange factor 3 (Homo sapiens) (UniProt O95398); test: Counterscreen qHTS for agonist of cAMP-regulated guanine nucleotide exchange factor 3 (EPAC1) (AID 1645889); also: nearly all actives have a fitted effect of over 40% in size
Method in brief: as §1

For `C[C@@H]1C[C@H]2[C@@H]3C[C@H](F)C4=CC(=O)C=C[C@]4(C)[C@@]3(F)[C@@H](O)C[C@]2(C)[C@@]1(O)C(=O)COC(=O)C(C)(C)C`, the outcome [1] was “inactive”, the Potency [2] was 0.00124 µM (active) and the Potency [3] was “inactive”.
For `Cc1ccnc(NC(c2cc(C)ccc2O)c2ccc3cccnc3c2O)c1` (configuration not stated), the Potency [4] was 28.2 µM (active).
With `COc1ccc(OC)c(/C=C(\C#N)c2nc3ccccc3c(=O)[nH]2)c1` the Potency [5] was “inactive”.
With `C=CC1=C(C(=O)O)N2C(=O)[C@@H](NC(=O)/C(=N\OCC(=O)O)c3csc(N)n3)[C@H]2SC1` the Potency [6] was 4.11 µM (active), the Potency [7] was 7.52 µM (active) and the Potency [8] was 4.74 µM (active). For the same molecule, the Potency [9] was 19 µM (active).
With `CC[C@H]1OC(=O)[C@H](C)[C@@H](O[C@H]2C[C@@](C)(OC)[C@@H](O)[C@H](C)O2)[C@H](C)[C@@H](O[C@@H]2O[C@H](C)C[C@H](N(C)C)[C@H]2O)[C@](C)(OC)C[C@@H](C)C(=O)[C@H](C)[C@@H](O)[C@]1(C)O` the max response [10] was -5.34%.
With `O=C(CSc1nc(-c2ccc(F)cc2)nc2c1Cc1ccccc1O2)Nc1cccc(C(=O)O)c1` the Potency [11] was 6.02 µM (active), the Potency [12] was 6.01 µM (active) and 151 nM (active) and the Potency [13] was “inactive”. The Potency [14] was “inactive”, the Potency [15] was “inactive” and the Potency [16] was “inactive”.
For `Cc1cc(Cl)ccc1NC(=O)Cn1nc(C)c2c(C)n(-c3ccccc3)nc2c1=O`, the Potency [12] was 84.9 µM (active), the Potency [13] was “inactive” and the Potency [14] was “inactive”. The Potency [15] was “inactive” and the Potency [16] was “inactive”.
With `COc1ccccc1NC(=O)CSc1nc(-c2ccc(C(C)(C)C)cc2)c(C#N)c(=O)[nH]1` the Potency [12] was 67.5 µM (active), the Potency [13] was “inactive” and the Potency [14] was “inactive”. For the same molecule, the outcome [15] was “inactive [at 12.7 µM]”, the Potency [16] was “inactive” and the Potency [17] was “inactive”.

— PubChem BioAssay (NCATS)
